PubChem BioAssay AID1259312 (Keith Lab, Institute of Cancer Science, University of …, 2017)
Among all 4,500 compounds or so, about 200 (4.4%) were called active. What follows is part of a selection rich in actives, with near analogues and random picks from the rest. Values without a mark were called inactive.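 Rule for the calls: active = cell survival measured by absorbance rises more than 2.5-fold over infected cells without compound; inactive = the rest.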

Experiment: survival after telomere uncapping, modulators, primary screen, cell-based (AID 1259312);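 note: virus expresses mutant telomerase RNA that uncaps telomeres and kills cells; compound added 2 days after infection so exposure lasts 3 days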
Details: HCT116 + Ad-hTR-mut, MTT, 5 d; at 10 µM, stronger effect = higher value

SMILES | fold change
NC1(Cc2ccc(Cl)cc2)CC1 | -2.29
CCNCCNc1ccc([N+](=O)[O-])c2cccnc12 | -2.62
COCc1c(C)cc(C)c(C=C(C#N)C#N)c1C | -1.04
O=c1[nH]c(=O)n(Cc2ccco2)c(O)c1C=NCc1cccs1 | inactive
CN1CCN(c2ccc([N+](=O)[O-])c(N3CCN(C)CC3)c2)CC1 | -1.49
O=[N+]([O-])c1ccc(N2CCOCC2)cc1Cl | 4.62 (active)
COc1cc2c(cc1O)CCNC2C (stereo not given) | 4.6 (active)
O=[N+]([O-])c1ccc(N2CCNCC2)c2cccnc12 | -1.29
Nc1nonc1-c1nn[nH]n1 | -1.38
O=[N+]([O-])c1ccc(Cl)c2nonc12 | -8.7
COc1cc2c(cc1OC)C13CCN4CC5=CCOC6CC(=O)N2C1C6C5CC43 (stereo not given) | 3.18 (active)
CN1CCN(c2ccc([N+](=O)[O-])c3cccnc23)CC1 | -1.27
O=C(CCl)Nc1ccccn1 | -1.43
CCCCc1ccc(C=C(C#N)C#N)s1 | -1.17
C[C@]12CC[C@H]3[C@@H](CC[C@]4(O)C[C@@H](O)CC[C@]34C=O)[C@@]1(O)CC[C@@H]2C1=CC(=O)OC1 | -23.3
O=[N+]([O-])c1ccc(NCCO)c2ncccc12 | 2.89 (active)
O=[N+]([O-])c1ccc(NCCO)c2cccnc12 | -1.59
Nc1nonc1[N+](=O)[O-] | 1.03
CC1CN(c2ccc([N+](=O)[O-])cc2[N+](=O)[O-])CCN1 (stereo not given) | 2.15
CC1CN(c2ccc([N+](=O)[O-])c3cccnc23)CC(C)N1 (stereo not given) | 3.89 (active)
COC(=O)C(N)CCCN=C(N)N[N+](=O)[O-] (stereo not given) | -1.4
CCNc1nc(Cl)nc(NCC)n1 | 2.5 (active)
N#CC(C#N)=Cc1c2ccccc2cc2ccccc12 | 3.81 (active)

SMILES | fold change
C[C@]12CC[C@H](O)C[C@@H]1CC[C@@H]1[C@@H]2CC[C@]2(C)C(=O)CC[C@@H]12 | 1.18
CCC1CN2CCC1CC2C(O)c1ccnc2ccc(OC)cc12 (stereo not given) | 1.15
CC(=O)OC1CCC2(C)C3CCC4(C)C(CC[C@]4(OC(C)=O)C(C)OC(C)=O)C3CC[C@H]2C1 (stereo not given in full) | 3.25 (active)
CCOC(=O)c1c(NC(=O)C2C(C)(C)C2(C)C)sc2c1CCC2 | -1.33
C#CCSc1nc2ccccc2c(=O)n1-c1ccccc1 | -2.72
CCc1nnc(NC(=O)CCl)s1 | 1.66
CN1CCN(c2ccc([N+](=O)[O-])cc2Cl)CC1 | -1.02
N#Cc1c(/N=C/c2c(O)n(Cc3ccco3)c(=O)[nH]c2=O)sc2c1CCCC2 | inactive
CC1CN(c2ccccc2[N+](=O)[O-])CCN1 (stereo not given) | 1.8
COc1cc2c(cc1OC)C(C)NCC2 (stereo not given) | 1.05
N#CC1=C(N)Oc2c(c(=O)oc3ccccc23)C1c1cccc2ccccc12 (stereo not given) | -1.29
CC1CN(c2ccc([N+](=O)[O-])c(N3CCOCC3)c2)CCN1 (stereo not given) | -1.03
O=C(CCl)NCc1ccco1 | 1.2
COC(=O)Nc1nc2ccccc2[nH]1 | -8.68
Cc1cc(C)c(C)c(C=C(C#N)C#N)c1C | 1.51
N/N=C(\N)c1nonc1N | 3.99 (active)
Cc1cc(C)[n+]2cc(Br)ccc2n1 | 1.21
Clc1ccc2c(N3CCNCC3)ccnc2c1 | -2.13
O=C1C[C@@H]2OCC=C3CN4CC[C@]56c7ccccc7N1[C@H]5[C@H]2[C@H]3C[C@H]46 | -1.27
CCc1cc(CC)c(C=C(C#N)C#N)c(CC)c1 | 1.07
CC1(C)C(C(=O)Nc2cc(Br)c(Br)c(Br)c2)C1(C)C | -1.03
COc1ccc(CC2NCCc3cc(OC)c(OC)cc32)cc1OC (stereo not given) | -2.4
